The source made the active and inactive calls.

Drawing on PubChem BioAssay, this text covers z-score and composite z-score for eight compounds.

Assay [1] addresses NADPH oxidase 4 (Homo sapiens) (UniProt Q9NPH5). Put plainly: compounds shifting NOX4 Amplex Red fluorescence – cell-based, HEK293-NOX4, tetracycline-induced, NOX inhibitor project, primary screen (AID 1160). The settings on record: HEK293-NOX4, Amplex Red H2O2 fluorescence, 45 min; higher = more signal, called active from +8 up or from −8 down.
Assay [2] concerns the target NADPH oxidase 5 (Homo sapiens) (UniProt Q96PH1). Nature of the assay: compounds shifting NOX5 Amplex Red fluorescence – cell-based, HEK293-NOX5, NOX inhibitor project, primary screen (AID 1161). The settings on record: HEK293-NOX5, ionomycin, 45 min, higher = more signal.
A short description of assay [3]: compound effects on lung adenocarcinoma cell viability – A549, calcein-AM fluorescence, 48 h, basal, profiling panel (AID 1162). Further: test concentration not given here. The settings on record: higher = more signal.
The nature of assay [4]: compound effects on differentiated 3T3-L1 adipocyte viability – cell-based, 3T3-L1 adipocytes, calcein-AM fluorescence, 48 h, basal, profiling panel (AID 1163). Further: test concentration not given here. The conditions noted are these: 3T3-L1 adipocytes viability, higher = more signal.
Assay [5] is described as follows: compound effects on hepatocellular carcinoma cell viability – HepG2, calcein-AM fluorescence, 48 h, basal, profiling panel (AID 1164). Further: test concentration not given here. The settings on record: higher = more signal.
Assay [6] is described as follows: compound effects on multiple myeloma cell viability – MM1S, calcein-AM fluorescence, 48 h, basal, profiling panel (AID 1165). Further: test concentration not given here. The conditions noted are these: higher = more signal.
The nature of assay [7]: calcein-AM signal in unstimulated myeloma cells – cell-based, calcein-AM fluorescence, 48 h, PK04 Diversity Set, profiling panel (AID 1166).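 Further: cells grown under basal conditions without added stimulus; test concentration not given here.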 The settings on record: RPMI8226 myeloma viability, higher = more signal.
Assay [8] in a line: JC-1 mitochondrial signal, unstimulated HepG2 cells – cell-based, JC-1 fluorescence, 24 h, 100 nL compound, profiling panel (AID 1167). Further: test concentration not given here. The settings on record: HepG2 mitochondrial potential, higher = more signal.
Assay [9] in a line: JC-1 mitochondrial signal, unstimulated adipocytes – cell-based, JC-1 fluorescence, 3T3-L1 adipocytes, 24 h, 100 nL compound, profiling panel (AID 1168). Further: test concentration not given here. The conditions noted are these: JC-1 mitochondrial fluorescence, higher = more signal, called active from +8 up or from −8 down.
A short description of assay [10]: JC-1 mitochondrial signal, unstimulated myeloma cells – cell-based, JC-1 fluorescence, RPMI8226, 24 h, 100 nL compound, profiling panel (AID 1169). Further: test concentration not given here. The settings on record: JC-1 mitochondrial potential fluorescence, higher = more signal.
Assay [11] is described as follows: JC-1 mitochondrial signal, unstimulated MM1S myeloma – cell-based, JC-1 fluorescence, 24 h, 100 nL compound, profiling panel (AID 1170). Further: test concentration not given here. The settings on record: MM1S mitochondrial potential, higher = more signal.
Assay [12] can be described thus: resazurin metabolic signal in A549 cells – cell-based, resazurin fluorescence, 24 h, PK04 Diversity Set, profiling panel (AID 1171). Further: test concentration not given here. The settings on record: A549 viability, higher = more signal, called active from +8 up or from −8 down.
Assay [13] can be described thus: resazurin metabolic signal in HepG2 cells – cell-based, resazurin fluorescence, 24 h, PK04 Diversity Set, profiling panel (AID 1172). Further: test concentration not given here. The settings on record: HepG2 viability, higher = more signal. (Resazurin is reduced to fluorescent resorufin, in cell work by metabolically active cells.)
Assay [14] is described as follows: budding yeast growth changes without added modifier – OD600, strain BY4716, 24 h, basal condition, primary screen (AID 1173). The conditions noted are these: S. cerevisiae BY4716 growth, OD600, 24 h; higher = more signal, called active from +8 up or from −8 down.
The nature of assay [15]: viability profiling in MM1S myeloma cells – cell-based, resazurin fluorescence, basal, 24 h, PK04 Diversity Set, profiling panel (AID 1174). Further: test concentration not given here. The conditions noted are these: higher = more signal, called active from +8 up or from −8 down.
The target in assay [16] is Dihydroorotate dehydrogenase (quinone), mitochondrial (Plasmodium falciparum (isolate 3D7)) (UniProt Q08210). Nature of the assay: inhibition of P. falciparum DHODH – biochemical, C-terminal His tag, absorbance 600 nm, primary screen (AID 1175).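 Further: recombinant parasite enzyme with a five histidine tag at its C terminus; test concentration not given here.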 The conditions noted are these: PfDHODH enzyme, DCIP absorbance 600 nm; higher = more signal, called active from +8 up or from −8 down.

The nature of assay [17]: growth modulation of vineyard yeast isolate – strain RM11-1a, OD600, basal, 24 h, primary screen (AID 1177).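 Further: cultures grown under basal conditions with no added stressor; test concentration not given here.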 The conditions noted are these: S. cerevisiae RM11-1a growth, OD600, 24 h; higher = more signal, called active from +8 up or from −8 down.
Assay [18] is described as follows: growth of efflux-deficient E. coli DRC39 – strain DRC39, OD650, 24 h, E. coli filamentation inducers, primary screen (AID 1178).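 Further: growth measured as culture turbidity by optical density at 650 nm; test concentration not given here.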 The settings on record: E. coli DRC39 acrAB, higher = more signal, called active from +8 up or from −8 down.
A short description of assay [19]: growth of efflux-deficient E. coli DRC39 – strain DRC39, OD650, 48 h, E. coli filamentation inducers, primary screen (AID 1179).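 Further: screen aims at cell division blockers that make cells filament.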 The conditions noted are these: E. coli DRC39 delta-acrAB growth, higher = more signal, called active from +8 up or from −8 down.
Assay [20] can be described thus: viability profiling in RPMI8226 myeloma cells – cell-based, resazurin fluorescence, basal, 24 h, PK04 Diversity Set, profiling panel (AID 1180).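 Further: RPMI8826 multiple myeloma cell line at 5000 cells per well; test concentration not given here.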 The settings on record: higher = more signal.

NADPH oxidase 5 (Homo sapiens), sequence (Q96PH1 whole entry, looked up): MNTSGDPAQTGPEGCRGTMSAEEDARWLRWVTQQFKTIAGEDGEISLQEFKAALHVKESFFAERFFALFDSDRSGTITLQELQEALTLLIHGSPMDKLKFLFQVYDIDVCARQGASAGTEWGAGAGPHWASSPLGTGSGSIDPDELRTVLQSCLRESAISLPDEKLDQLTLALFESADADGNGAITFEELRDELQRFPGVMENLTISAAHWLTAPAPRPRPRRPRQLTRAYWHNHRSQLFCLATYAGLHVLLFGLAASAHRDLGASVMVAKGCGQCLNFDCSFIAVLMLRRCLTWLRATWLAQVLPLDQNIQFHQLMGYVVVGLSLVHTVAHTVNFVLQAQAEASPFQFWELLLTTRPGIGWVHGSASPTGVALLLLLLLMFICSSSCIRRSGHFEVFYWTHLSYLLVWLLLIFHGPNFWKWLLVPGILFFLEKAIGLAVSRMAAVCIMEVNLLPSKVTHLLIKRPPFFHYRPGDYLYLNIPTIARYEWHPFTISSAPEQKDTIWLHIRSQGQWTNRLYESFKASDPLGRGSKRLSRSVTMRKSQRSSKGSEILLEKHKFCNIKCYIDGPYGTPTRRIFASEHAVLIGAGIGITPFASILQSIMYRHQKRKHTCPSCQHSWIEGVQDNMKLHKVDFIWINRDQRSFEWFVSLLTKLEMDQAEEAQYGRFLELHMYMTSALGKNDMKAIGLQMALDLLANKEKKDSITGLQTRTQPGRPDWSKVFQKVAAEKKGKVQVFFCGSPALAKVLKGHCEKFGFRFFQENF
NADPH oxidase 4 (Homo sapiens), sequence (Q9NPH5 whole entry, looked up): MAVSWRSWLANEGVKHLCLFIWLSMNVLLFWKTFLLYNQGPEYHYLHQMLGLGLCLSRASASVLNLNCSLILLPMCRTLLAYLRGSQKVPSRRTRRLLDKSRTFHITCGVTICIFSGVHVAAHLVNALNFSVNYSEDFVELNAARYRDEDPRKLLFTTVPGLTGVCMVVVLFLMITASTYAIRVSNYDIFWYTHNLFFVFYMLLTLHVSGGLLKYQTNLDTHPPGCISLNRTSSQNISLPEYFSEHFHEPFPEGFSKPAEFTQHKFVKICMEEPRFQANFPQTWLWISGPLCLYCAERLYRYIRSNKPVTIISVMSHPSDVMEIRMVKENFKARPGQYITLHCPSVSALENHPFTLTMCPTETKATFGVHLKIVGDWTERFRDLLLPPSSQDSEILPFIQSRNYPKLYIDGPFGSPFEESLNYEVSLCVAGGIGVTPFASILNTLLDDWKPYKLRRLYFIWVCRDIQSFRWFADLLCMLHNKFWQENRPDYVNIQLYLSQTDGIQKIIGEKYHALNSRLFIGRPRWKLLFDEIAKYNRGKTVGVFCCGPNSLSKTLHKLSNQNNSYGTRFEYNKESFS
Dihydroorotate dehydrogenase (quinone), mitochondrial (Plasmodium falciparum (isolate 3D7)), sequence (Q08210 whole entry, looked up): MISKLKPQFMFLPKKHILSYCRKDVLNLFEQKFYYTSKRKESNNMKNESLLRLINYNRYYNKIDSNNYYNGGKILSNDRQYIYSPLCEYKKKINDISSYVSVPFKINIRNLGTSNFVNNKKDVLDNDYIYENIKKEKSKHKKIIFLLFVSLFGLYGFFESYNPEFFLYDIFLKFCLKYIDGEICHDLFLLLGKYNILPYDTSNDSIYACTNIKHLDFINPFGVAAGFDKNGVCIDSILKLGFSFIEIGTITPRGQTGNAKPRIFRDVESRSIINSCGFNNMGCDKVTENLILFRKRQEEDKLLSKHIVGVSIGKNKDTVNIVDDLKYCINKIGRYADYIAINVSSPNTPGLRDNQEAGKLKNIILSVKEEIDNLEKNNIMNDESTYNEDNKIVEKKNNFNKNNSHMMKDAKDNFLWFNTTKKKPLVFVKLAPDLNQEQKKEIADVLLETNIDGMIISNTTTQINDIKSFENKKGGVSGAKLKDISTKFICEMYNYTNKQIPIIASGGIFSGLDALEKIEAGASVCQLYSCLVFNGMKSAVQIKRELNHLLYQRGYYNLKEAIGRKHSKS

For the compound `COc1ccc([Si](C)(C)[C@@H]2[C@@H](CCn3cc(CCO)nn3)O[C@]3(C(=O)N(Cc4ccc(N5C(=O)c6cccc7cccc5c67)cc4)c4ccccc43)[C@H]2C)cc1`, the z-score in assay [1] is 1.62 (inactive); in assay [2], 1.42; in assay [3] it was -1.32; in assay [4], 1.91; in assay [5], -4.48; in [6], -2.68. In addition, the z-score in assay [7] is -4.34; in assay [8] it was 1.75; in assay [9] it was 2.83 (inactive); in assay [10], -1.04; in assay [11], -1.78; in assay [12] it was -2.38 (inactive). The z-score is -1.3 in assay [13]; -0.456 (inactive) in assay [14]; -5.44 (inactive) in [15]; 0.643 (inactive) in assay [17]; 2.2 (inactive) in assay [18]; 1.02 (inactive) in [19]. This compound also gave a z-score in [20] of -4.14. Also, the composite z-score in assay [16] is 0.0498 (inactive).
As to `C=CCN1C(=O)[C@]2(O[C@H](CCn3cc([C@H](O)c4ccccc4)nn3)[C@@H]([Si](C)(C)c3ccc(OC)cc3)[C@@H]2C)c2cc(N3CCOC3=O)ccc21`, the z-score was 1.61 (inactive) in [1]; -2.66 in [2]; 0.0522 in [3]; 3.08 in assay [4]; -0.812 in assay [5]; -1.98 in assay [6]. Moreover, the z-score is -2.86 in assay [7]; 3.15 in assay [8]; 2.62 (inactive) in assay [9]; -0.906 in [10]; -0.286 in assay [11]; -2.25 (inactive) in assay [12]. In addition, the z-score in [13] was -1.22; in [14], -0.506 (inactive); in [15] it was -0.72 (inactive); in assay [17] it was 0.58 (inactive); in assay [18] it was 1.84 (inactive); in assay [19] it was 1.06 (inactive). In assay [20], this compound came in with a z-score of -1.23. Also, in [16], the composite z-score is -0.175 (inactive).
Consider `CC(C)CNC(=O)[C@@H]1c2ccccc2C(=O)N(Cc2ccc(OC(F)(F)F)cc2)[C@H]1c1ccc(CO)cc1`, for which the z-score in assay [1] is 0.925 (inactive); in assay [2] it was 1.57; in [3] it was 2.26; in assay [4], 0.18; in assay [5], 0.442; in assay [6] it was -0.201. Also, the z-score in [7] is 0.351; in [8], 2.64; in assay [9] it was 1.08 (inactive); in assay [10], 0.417; in assay [11], -0.881; in assay [12], 1.31 (inactive). Besides, the z-score in assay [13] is 0.867; in assay [14], -1.78 (inactive); in [15] it was 1.33 (inactive); in assay [17], -2.73 (inactive); in [18], 1.38 (inactive); in assay [19], 1.5 (inactive). In assay [20], the z-score came to 1.13. For the same compound, the composite z-score in assay [16] was -0.876 (inactive).
Regarding `C=C(COC)/C(=C/C[C@H](OC(C)=O)c1ccc(CO)o1)c1cnc2ccccc2c1`, the z-score was 0.615 (inactive) in [1]; 0.915 in [2]; 0.283 in [3]; 0.788 in assay [4]; -0.957 in assay [5]; -1.42 in assay [6]. Also, the z-score in [7] was -0.182; in assay [8] it was 0.117; in [9], 0.411 (inactive); in assay [10] it was 0.624; in assay [11] it was -0.271; in [12], 0.445 (inactive). Also, the z-score in assay [13] was 0.441; in assay [14], -1.24 (inactive); in assay [15], 1.04 (inactive); in [17] it was -0.819 (inactive); in assay [18], 1.48 (inactive); in assay [19], 0.383 (inactive). Also, the z-score in [20] amounted to 0.981. For the same compound, in assay [16], the composite z-score was -7.31 (inactive).
As for `O=C(O)[C@H]1C[C@H]2C(=O)NCC(=O)N2[C@H]1c1cccc(OCCO)c1`, the z-score in [1] was 1.52 (inactive); in assay [2] it was 1.61; in [3], -0.24; in assay [4], 0.926; in [5], -0.59; in assay [6] it was -1.13. Besides, the z-score in [7] was -0.319; in assay [8] it was 1.27; in assay [9], -0.116 (inactive); in [10], -0.186; in [11], 1.14; in assay [12] it was -0.0876 (inactive). The z-score is 0.354 in [13]; -1.62 (inactive) in assay [14]; 1.21 (inactive) in assay [15]; -1.25 (inactive) in [17]; 0.712 (inactive) in assay [18]; -0.057 (inactive) in [19]. Moreover, the z-score in assay [20] stood at 0.62. In addition, the composite z-score in [16] was -1.04 (inactive).
On to `CC(=O)NCCCC[C@@H]1NC(=O)[C@@H]2C[C@H](C(=O)O)[C@H](c3cccc(OCCO)c3)N2C1=O`, for which the z-score in assay [1] was -0.282 (inactive); in assay [2], -0.948; in [3], 0.0822; in assay [4] it was 0.75; in [5] it was -0.988; in assay [6], -1.8. The z-score in [7] was 0.267; in assay [8] it was 1.31; in assay [9], 0.317 (inactive); in assay [10] it was 0.501; in assay [11], 0.483; in [12], 0.537 (inactive). The z-score in [13] is 0.377; in assay [14] it was 0.178 (inactive); in [15], 0.636 (inactive); in [17] it was 1.2 (inactive); in assay [18], 0.504 (inactive); in assay [19], 0.167 (inactive). Besides, the z-score in assay [20] came out at 0.873. For the same compound, the composite z-score in assay [16] was -0.252 (inactive).
Regarding `CC(C)CCC[C@@H](C)[C@H]1CC[C@@]2(C)C3=C(CC[C@]12C)[C@@]1(C)CC[C@H](OC(=O)CCl)C(C)(C)C1CC3` (stereo not given in full), the z-score is 0.446 (inactive) in [1]; 0.517 in assay [2]; 1.98 in [3]; 0.155 in [4]; 1.17 in assay [5]; 0.405 in assay [6]. Moreover, the z-score in assay [7] is 0.895; in assay [8], 1.58; in assay [9] it was -0.207 (inactive); in [10] it was -0.493; in [11], 1.07; in assay [12], 0.96 (inactive). Further, the z-score in assay [13] is 1.16; in [14], -0.795 (inactive); in [15], 0.33 (inactive); in assay [17], -0.249 (inactive); in [18], 2.93 (inactive); in assay [19] it was 1.59 (inactive). Also, the z-score in assay [20] was found to be 0.444. Also, in [16], the composite z-score is 0.141 (inactive).
Consider `C=C(COC)C(=O)CC[C@@H](OC(=O)c1ccccc1-c1ccccc1C(=O)O)c1cccc(OCCO)c1`, for which the z-score in assay [1] was 1.34 (inactive); in assay [2], -0.986; in assay [3], 0.467; in assay [4], 0.649; in assay [5] it was -0.441; in assay [6], -1.99. The z-score in [7] was -1.43; in [8], 0.0537; in [9], 0.469 (inactive); in assay [10], -0.0226; in assay [11], 1.4; in assay [12], 1.2 (inactive). The z-score in [13] was 0.417; in assay [14], -0.749 (inactive); in [15], 0.0335 (inactive); in [17], 0.291 (inactive); in [18], 1.16 (inactive); in assay [19], 0.755 (inactive). This compound also had a z-score in assay [20] of 0.458. Besides, in assay [16], the composite z-score was -0.733 (inactive).
